Screening data (PubChem)
The full list was thinned out, with hits kept by preference.
Pf Dd2 growth: qHTS Primary assay for Inhibitors of Plasmodium falciparum Dd2 growth in vitro; P. falciparum Dd2 growth, SYBR Green, 72 h; Potency, µM (series often up to 28.9 µM), inactives show at the highest dose activity, negative = inhibition, most hits filed as inhibitors; 4.3% of 120,000 active; AID 1347417, 2020; active = well fitted inhibition curve with a large enough effect;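 also: plate controls were DMSO vehicle for no effect and reference drug for full effect; nearly all actives have a fitted effect of over 65% in size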
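Readout: SYBR Green fluorescence, 485 nm excitation, 535 nm emission, after ~16 h lysis at 37C. Before that, Dd2-infected red cells (2.5% hematocrit) grew 72 h with compound, 29 uM top final concentration.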
* marks the source's active call; other numbers are inactive results; [ ] = dose if it differs, or a comment. Potency is read from the fitted curve at half-maximal effect.

`CCc1ccc(NS(=O)(=O)c2ccc3[nH]c4c(c3c2)CCCCCC4)cc1` gave Pf Dd2 growth 14%.
For COc1ccc(CNC(=O)Cn2c(=O)oc3cc(S(=O)(=O)N4CCC(C)CC4)ccc32)cc1 the results were Pf Dd2 growth -29%.
Screening CS(=O)(=O)c1ncc(N(Cc2ccco2)Cc2ccco2)c(C(=O)Nc2ccccc2Br)n1 returned Pf Dd2 growth -19%.
COC[C@@H]1CN(c2ncccn2)C[C@H]1C(=O)O was read as Pf Dd2 growth 7%.
For Cc1ccccc1N1CCCN(Cc2cc3n(n2)CCNC3)CC1 the results were Pf Dd2 growth inactive.
COc1ccc(N2C(=O)C3(CCCCC3)C2C(=O)O)cc1 (stereo not drawn) was read as Pf Dd2 growth 7%.
COc1ccccc1CC(=O)N1CCCc2ncc(C(=O)NCc3cccc(F)c3)cc21 was read as Pf Dd2 growth inactive.
`CCOc1ccc(-c2cc3c(=O)n(CC(O)c4ccc(C(C)C)cc4)ccn3n2)cc1` (stereo not drawn) gave Pf Dd2 growth inactive.
Cc1ccc(NC(=O)CC2Nc3ccccc3NC2=O)cc1C (stereo not drawn) was read as Pf Dd2 growth -6%.
c1cc(-c2ccnc(NCC3(N4CCOCC4)CCCCC3)n2)ccn1 was read as Pf Dd2 growth -18%.
CC(C)CC(=O)N1[C@H]2CC[C@@H]1c1cnc(-c3ccc(F)cc3)nc1C2 was read as Pf Dd2 growth inactive.
CN1CC2(CCN(Cc3ccccn3)CC2)CC1C(=O)N1CCOCC1 (stereo not drawn) was read as Pf Dd2 growth -1%.
Cc1ccc2nc(CO[C@H]3CN(Cc4ncc[nH]4)C[C@H]3F)[nH]c2c1 was read as Pf Dd2 growth 1%[44.1 µM].
Nc1nc(C2CC(NC(=O)Cn3cnc4ccccc4c3=O)C2)cc(=O)[nH]1 (stereo not drawn) was read as Pf Dd2 growth 1%.
For O=C(NC1CCN(Cc2ccccc2)CC1)C1CC(=O)N(c2n[nH]c3cccc(F)c23)C1 (stereo not drawn) the results were Pf Dd2 growth inactive.
COc1ccc(Cn2c(=O)c3ccccc3n3c(-c4cccc(OC)c4OC)nnc23)cc1 was read as Pf Dd2 growth inactive.
COc1ccccc1-n1c(/C=C/c2c(C)n(C)c3ccccc23)nc2ccccc2c1=O was read as Pf Dd2 growth 4µM*.
For CNc1ccc(-c2noc([C@@H]3CCCN3Cc3cccc(OC)c3)n2)cn1 the results were Pf Dd2 growth -8%[44.1 µM].
`CC(C)NC(=O)C1COC2(CCN(C(=O)CC(C)(C)C)CC2)N1C(=O)c1ccccc1` (stereo not drawn) gave Pf Dd2 growth -25%.
For O=C([C@@H]1C[C@H](F)CN1S(=O)(=O)c1ccccc1)N1CCc2ccccc2C1 the results were Pf Dd2 growth 1%.
For COc1ccccc1CN1CCCc2nc(C)nc(-c3ccc(O)cc3)c2C1 the results were Pf Dd2 growth -16%.
COCC1(C(=O)N2CCN(C)C3(CCC(=O)N(C)CC3)C2)CCC1 (stereo not drawn) was read as Pf Dd2 growth -19%.
Screening OCC1CN(Cc2ccc(Br)cc2)CC12CCNCC2 (stereo not drawn) returned Pf Dd2 growth -14%.
CCOC(=O)C1(Cc2ccccc2C)CCCN(Cc2cn(CC(N)=O)c3ccccc23)C1 (stereo not drawn) was read as Pf Dd2 growth 14µM*.
COC(=O)c1ccc(NC(=O)CC2Nc3cc(C)c(C)cc3NC2=O)cc1 (stereo not drawn) was read as Pf Dd2 growth 4µM*.
Screening O=C(C1CCCCC1)N1C[C@@H](CO)[C@H](c2nc(-c3ccncc3)no2)C1 returned Pf Dd2 growth -20%.
For CC(C)c1nc2c(c(-c3ccc(O)cc3)n1)CN(CC1CC1)CC2 the results were Pf Dd2 growth inactive.
`Cc1cc(Cl)ccc1-c1ccc(C=O)cc1` gave Pf Dd2 growth 11%[44.1 µM].
CC(=O)C1=C(c2ccc(Cl)cc2)N(C(C)=O)n2c(nnc2C2CCCCC2)S1 was read as Pf Dd2 growth 1µM*.
For COc1cccc(CC(=O)NC2CCCN(c3cc(-c4ccc(F)cc4)[nH]n3)C2)c1 (stereo not drawn) the results were Pf Dd2 growth inactive.
`CCC1=C(C(=O)OC)C(c2cccc(F)c2)N2C(CC(=O)NCc3cccc(F)c3)=CSC2=N1` (stereo not drawn) gave Pf Dd2 growth 2.5µM*.
`Cc1ccccc1-c1nn(-c2ccc(F)cc2F)cc1CN1CCC(O)CC1` gave Pf Dd2 growth 11µM*.
`O=C(c1nc(-c2cc(Cl)cc(Cl)c2)c2ccccn12)N1CCN(c2ncccn2)CC1` gave Pf Dd2 growth inactive.
COC(=O)c1ccc2nc(C[C@@H]3C[C@@H](C(C)C)[C@H](CNS(=O)(=O)c4ccccc4)C=C3C)[nH]c2c1 was read as Pf Dd2 growth 10µM*.
`COc1cccc(CN2Cc3cc(NC(=O)c4cc(OC)cc(OC)c4)ccc3OCC2=O)c1` gave Pf Dd2 growth 4.5µM*.
Screening CC(C)CCNC(=O)Cn1ccn2nc(-c3ccccc3)c(CO)c2c1=O returned Pf Dd2 growth inactive.
Screening CC(=O)N1CCC(N2CC3(C2)C(=O)N(Cc2ccccc2Cl)C(=O)[C@@H]2C[C@@H](O)CN23)CC1 returned Pf Dd2 growth 7.1µM*.
Screening O=C1Cc2c(-c3ccc(C(=O)N4CCOCC4)cc3)n[nH]c2CN1Cc1ccccc1 returned Pf Dd2 growth -16%[44.1 µM].
Screening c1ccc(-c2cnc(Nc3ccc(N4CCOCC4)cc3)c3c2CCO3)nc1 returned Pf Dd2 growth -1%[44.1 µM].
`Cc1ccc(CN2CCC3(CC2)CN[S+](=O)([O-])c2ccccc2N3)cc1` gave Pf Dd2 growth 5µM*.
`O=C(CC1CCCC1)N1C[C@@H](CO)[C@H](c2nc(-c3ccncc3)no2)C1` gave Pf Dd2 growth 4%.
`O=C(c1ccc(Cn2cccn2)o1)N1CCC2(CCNCC2)CC1` gave Pf Dd2 growth -4%.
CC(C)NC(=O)N1CCC(CCOc2ccccc2F)C1 (stereo not drawn) was read as Pf Dd2 growth inactive.
For C1CC(COCCc2noc(C3CNC3)n2)CCO1 the results were Pf Dd2 growth 11µM*.
Screening O=C1CCN(Cc2ccncc2)CCCC(C(=O)NCCc2c[nH]c3ccccc23)CCN1 (stereo not drawn) returned Pf Dd2 growth 5%.
For O=C(Cc1ccc(Cl)cc1)N1CC2CC(C1)[C@H]1CCCC(=O)N1C2 (stereo partly drawn) the results were Pf Dd2 growth -8%.
`NC(=O)[C@H]1C[C@@H](O)[C@H](O)[C@H]2[C@@H]1SC(=Nc1ccc(Cl)cc1)N2Cc1ccc(F)cc1` gave Pf Dd2 growth -20%.
CCCc1ccc(S(=O)(=O)N2CCC(n3cnnc3C)CC2)cc1 was read as Pf Dd2 growth -28%.
`O=C1Nc2cnccc2C2(CCN(C(=O)c3ccccc3)C2)O1` (stereo not drawn) gave Pf Dd2 growth 7%[44.1 µM].
For COc1cc(NC(=O)N2CC[C@H](c3nc4ccccc4o3)C2)cc(OC)c1 the results were Pf Dd2 growth inactive.
O=C(Cn1nc2c(cc1=O)CCCC2)Nc1cccc(-c2ncn[nH]2)c1 was read as Pf Dd2 growth -34%.
`CN1[C@@H](CCC(=O)N2CCOCC2)CNC(=O)[C@@H]2[C@H]1CCN2Cc1csnn1` gave Pf Dd2 growth inactive.
